Results as given in PubChem BioAssay (Tox21).
Unmarked numbers belong to inactive results. The call rests on the fitted dose curve.

These compounds were tested against Estrogen receptor (Homo sapiens) (UniProt P03372) (assay: qHTS assay to identify small molecule agonists of the estrogen receptor alpha (ER-alpha) signaling pathway in the presence of an antagonist (AID 1259383; further: top concentration of the series differs between compounds; nearly all actives have a fitted effect of over 15% in size)). Settings: VM7Luc4E2 cells, ERE-luciferase, +ICI-182,780, 22 h; series mostly up to 92.4 µM; activation: at the top concentration.
How it was run: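 Agonist-mode confirmation run in the presence of 10.0nM (final) ICI-182,780 antagonist. The reporter was ERE-driven luciferase in VM7Luc4E2 cells, grown in charcoal-stripped serum. Cells were exposed to 15-concentration compound series for 22hr, then ONE-Glo luminescence was read.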
On the % scale 0 is the no-effect control and ±100 the full control effect.

Sequence of Estrogen receptor (Homo sapiens) (P03372 whole entry, looked up): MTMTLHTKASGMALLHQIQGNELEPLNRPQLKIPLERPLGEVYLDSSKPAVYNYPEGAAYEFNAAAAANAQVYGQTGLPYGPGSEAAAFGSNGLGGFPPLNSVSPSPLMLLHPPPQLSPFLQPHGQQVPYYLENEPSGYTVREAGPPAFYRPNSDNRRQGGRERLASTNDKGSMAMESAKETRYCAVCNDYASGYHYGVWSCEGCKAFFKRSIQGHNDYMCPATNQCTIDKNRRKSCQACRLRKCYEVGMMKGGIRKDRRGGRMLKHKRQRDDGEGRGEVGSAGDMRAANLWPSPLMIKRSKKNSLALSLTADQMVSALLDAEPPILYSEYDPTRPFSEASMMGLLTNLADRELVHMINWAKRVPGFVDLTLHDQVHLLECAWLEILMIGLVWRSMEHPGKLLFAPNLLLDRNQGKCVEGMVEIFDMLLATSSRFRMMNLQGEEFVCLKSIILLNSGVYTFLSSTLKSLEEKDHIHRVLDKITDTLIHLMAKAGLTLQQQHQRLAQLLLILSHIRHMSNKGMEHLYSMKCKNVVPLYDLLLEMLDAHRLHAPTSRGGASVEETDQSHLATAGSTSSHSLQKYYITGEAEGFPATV

Structure (SMILES) | activation
CC(C)c1ccccc1 | -1.19%
CC(C)CCCCCCc1ccc(OCCOCCO)cc1 | -1.28%
Cc1ccsc1C(=CCCN1CCC[C@@H](C(=O)O)C1)c1sccc1C | -1.07% [at 42.5 µM]
Cc1ncc(CO)c(CN)c1O | -0.235% [at 42.5 µM]
CC(CNC1CCCCC1)OC(=O)c1ccccc1 (stereo not given) | -0.467% [at 42.5 µM]
COc1ccc(S(=O)(=O)Nc2nnc(CC(C)C)s2)cc1 | -1.45% [at 42.5 µM]
CO[C@@]1(NC(=O)CSCC#N)C(=O)N2C(C(=O)O)=C(CSc3nnnn3C)CS[C@@H]21 | -0.568% [at 42.5 µM]
C[C@@H]1CN(c2c(F)c(F)c3c(=O)c(C(=O)O)cn(C4CC4)c3c2F)C[C@H](C)N1 | -0.582% [at 19 µM]
CC(=O)N(CC(O)CN(C(C)=O)c1c(I)c(C(=O)NCC(O)CO)c(I)c(C(=O)NCC(O)CO)c1I)c1c(I)c(C(=O)NCC(O)CO)c(I)c(C(=O)NCC(O)CO)c1I (stereo not given) | 0.457% [at 42.5 µM]
CC(C)(C)c1cccc(O)c1 | 3.03%
CCC(=O)O[C@]1(C(=O)SCF)[C@H](C)C[C@H]2[C@@H]3C[C@H](F)C4=CC(=O)C=C[C@]4(C)[C@@]3(F)[C@@H](O)C[C@@]21C | 1.67% [at 42.5 µM]
C=Cc1ccccc1 | -1.52%
CCCNC(C)C(=O)Nc1c(C)csc1C(=O)OC (stereo not given) | -0.0639% [at 42.5 µM]
CCN(CC)CCNC(=O)COc1ccc(Cl)cc1 | -0.812% [at 42.5 µM]
O=c1oc2c(O)c(O)cc3c(=O)oc4c(O)c(O)cc1c4c23 | -0.711% [at 19 µM]
Cc1cc(S(=O)(=O)O)c(N)cc1Cl | -0.0317%
O=c1[nH]c(=O)n([C@H]2C[C@H](O)[C@@H](CO)O2)cc1C(F)(F)F | 0.0143% [at 42.5 µM]
CC1=C2[C@H](/C=C(\C)C(=O)O)CC[C@@H](C)[C@H]2CC1 | -0.379%
Nc1cccc(S(=O)(=O)O)c1 | -0.812%
FC(F)(F)C(F)(F)C(F)(F)C(F)(F)C(F)(F)C(F)(F)C(F)(F)C(F)(F)Br | 0.309% [at 42.5 µM]
N#CSCC(=O)O | 0.389% [at 42.5 µM]
CC(=O)O[C@H]1CC[C@@]2(C)C(=CC[C@@H]3[C@@H]2CC[C@]2(C)C(C(C)=O)=CC[C@@H]32)C1 | 2.2% [at 42.5 µM]
CCCC(CCC)(C(=O)OCC)C(=O)OCC | 0.0203% [at 42.5 µM]
CC1=C(CC(=O)O)c2cc(F)ccc2/C1=C\c1ccc(S(C)(=O)=O)cc1 | -0.952% [at 42.5 µM]
OCCN(CCO)c1ccccc1 | -0.0908%
CCN(CC)CC1CCCCN1CC(=O)N1c2ccccc2C(=O)Nc2cccnc21 (stereo not given) | 0.245% [at 42.5 µM]
COC(=O)C(C)O (stereo not given) | -0.111%
CN1CCN(N)CC1 | -0.0816% [at 42.5 µM]
CN1CCN(C2=Nc3cc(F)ccc3Cc3ccccc32)CC1 | -1.02% [at 42.5 µM]
CC1(O)CSC(C)(O)CS1 (stereo not given) | 0.692%
